# Assay outcomes: PubChem BioAssay, Sanford-Burnham Center for Chemical Genomics
# CRFBP-R2 block = antagonists of CRF-binding protein/CRF-R2 receptor complex. HEK293 CRF-R2/CRF-BP, CRF-induced calcium fluorescence. inhibition, % at 11.8 µM. 350,000 compounds, 0.59% hits. AID 588475;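 active = inhibition of the ligand-induced calcium signal above about 50% at the single tested concentration, limit read from the data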
# PHOSPHO1 block = PHOSPHO1 (human) inhibition; inhibition, % at 13.3 µM; 290,000 compounds, 1.1% hits; recombinant PHOSPHO1, absorbance phosphatase assay; in the data active = inhibition above about 60%
# Target sequence (Q8TCT1 whole entry, looked up): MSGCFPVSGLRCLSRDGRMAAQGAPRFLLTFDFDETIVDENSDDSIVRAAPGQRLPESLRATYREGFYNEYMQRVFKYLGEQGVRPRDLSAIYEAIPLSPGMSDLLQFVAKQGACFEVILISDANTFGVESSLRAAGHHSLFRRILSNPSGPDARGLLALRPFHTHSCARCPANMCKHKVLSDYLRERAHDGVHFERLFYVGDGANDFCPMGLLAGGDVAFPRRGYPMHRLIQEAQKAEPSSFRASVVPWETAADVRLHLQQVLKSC
# eIF4H inh = inhibitors of RNA binding by human eIF4H; AID 2012; 290,000 compounds, 0.94% hits; eIF4H fluorescence polarization binding assay; inhibition, % at 35 µM; Q15056;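 also: calls also rest on retests at 20 µM and on dose response follow-up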
# MLLE-PAM2 inh = inhibitors of microRNA-mediated deadenylation, human PABP1 MLLE binding; P11940; GST-MLLE / FITC-PAM2 fluorescence polarization; inhibition, % at 20 µM; 360,000 compounds, 0.36% hits; AID 588489; in the data active = inhibition above about 35%, passing the limit was not always enough;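 also: plate controls were DMSO wells with GST-MLLE for no effect and wells lacking GST-MLLE protein for full effect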
# PABP FP inh = PABP-poly(A) binding inhibition | PABP-poly(A) RNA binding, fluorescence polarization | inhibition, % at 35 µM | 290,000 compounds, 1% hits | AID 2014;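 also: calls also rest on retests at 20 µM and on dose response follow-up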
# An asterisk follows results filed as active; ? = inconclusive; . = no result shown; + = active, no number. Only some compounds are listed: those with a hit (about 2.6% of all), similar ones and a draw of the others. Unless noted, no rule for the calls is given here.
SMILES,CRFBP-R2 block,PHOSPHO1 block,eIF4H inh,MLLE-PAM2 inh,PABP FP inh
O=C(c1cccc(S(=O)(=O)NCc2ccccc2)c1)N1CCN(c2ccccc2)CC1,-18,.,.,1,.
Cc1ccc(NC(=O)CSC(N)=O)cc1Cl,-16,-9,-2,41*,0
COc1ccc(-c2cc(-c3ccco3)[nH]c(=O)c2C#N)cc1,11,-11,74*,7,57*
CCOC(=O)C1(CCC(C)C)CC(CSc2nc3ccccc3[nH]2)OC1=O (stereo not drawn),14,71*,-15,-3,6
CSCCOC(=O)c1[nH]c2c(c1C)C(=O)CC(c1ccco1)C2 (stereo not drawn),-15,18,90,-8,-2
Cc1cc(C)cc(NC(=O)c2ccc(N3C(=O)C4CCCCC4C3=O)cc2)c1 (stereo not drawn),75*,19,-2,2,2
CC1=C(C(=O)N2CCOCC2)CC(CC(=O)NC2CCCC2)C(=O)N1Cc1ccc(F)cc1 (stereo not drawn),42,.,.,1,.
O=[N+]([O-])c1nccn1CCCCCCN1CCOCC1,.,.,.,-8,.
CNC(=O)Nc1ccc(Cn2cc(C(F)(F)F)ccc2=O)cc1,6,0,8,-5,-6
Cc1nc(NC(C)c2ccccc2)sc1C(=O)Nc1ccccc1 (stereo not drawn),-33,61*,-6,0,-1
O=C1c2ccccc2OC2(C=Cc3ccccc3O2)N1Cc1ccccc1 (stereo not drawn),56*,17,-6,-2,2
O=C(c1ccc(Cl)cc1)C1C2C(=O)N(c3ccccc3)C(=O)C2C2CCCN21 (stereo not drawn),-11,84*,?,-3,?
O=C(C(NS(=O)(=O)c1cccs1)c1ccccc1)N1CCN(c2ccccc2)CC1 (stereo not drawn),-83,-26,64*,17,53*
Oc1ccc(CNc2ccc(F)cc2)c2cccnc12,27,95*,15,27,-2
CSc1c(C#N)c(N)nc2sc(C(=O)c3ccccc3)c(N)c12,9,18,85*,11,60*
CCOc1ccc2c(c1)C(c1ccccc1)=NNC(c1ccccc1)=N2,30,2,10,-4,-3
CCOc1ccc(NC(=O)Cn2c(=O)n(CC3CCCO3)c(=O)c3ccccc32)cc1 (stereo not drawn),-3,5,+,-3,55
CCOC(=O)C1=C(C)c2ccccc2N(C(=O)OC)C1(C)C(=O)OCC (stereo not drawn),-16,.,.,-94,.
O=C(Nc1ccc(O)cc1)c1ccc(NC(=O)C2CCCO2)cc1 (stereo not drawn),-3,66*,3,-6,-4
COc1ccc(OCCCC(=O)OCC(=O)Nc2ncc(Cl)cc2Cl)cc1,4,.,.,45*,.
c1ccc(-c2cc3ccccc3[nH]2)cc1,-36,10,2,2,14
COc1ccc(CN(CCC(c2ccccc2)c2ccc(OC(C)C)cc2)C(=O)CCl)cc1OC (stereo not drawn),53*,-7,-13,10,22
CC1=C(C(=O)N(C)C)CC(CC(=O)NC2CCCCC2)C(=O)N1CCCN1CCCC1=O (stereo not drawn),-2,.,.,-4,.
COc1ccc(NCc2ccc([N+](=O)[O-])s2)cc1,28,-2,1,8,-4
COc1cc(OC)c(C2CC(=O)N3CN(c4ccccc4)CSC3=C2C#N)cc1OC (stereo not drawn),40,103*,22,6,28
SMILES,CRFBP-R2 block,PHOSPHO1 block,eIF4H inh,MLLE-PAM2 inh,PABP FP inh
CC(C)(C)c1cc(C(=O)NNC(=O)Nc2ccccc2)n(Cc2ccccc2)n1,2,41,-8,-13,-1
Cc1ccccc1CN(C)C(=O)COC(=O)CSc1ccc([N+](=O)[O-])cc1,17,.,.,20,.
CC(C)C1Nc2c(O)cc(Cl)c([N+](=O)[O-])c2C2C=CCC21 (stereo not drawn),59*,22,43,16,15
Cc1ccc(C(=O)N2CCN(C(=O)CN3CCOCC3)C2)cc1,78*,19,-1,-6,3
O=NN(Cc1cccnc1)C(=O)NC1CCCCC1,.,.,.,8,.
O=C(NN1C(=O)/C(=C/C=C/c2ccco2)SC1=S)c1ccncc1,15,-1,84*,0,94*
O=C(Nc1nc(-c2ccco2)cs1)c1ccccc1,-11,88*,36,-32,20
CCOc1ccc(C2/C(=C(\O)c3ccc4c(c3)OCCO4)C(=O)C(=O)N2CCCN2CCOCC2)cc1 (stereo not drawn),55*,29,0,0,-4
CCCCC1(C)OC(=O)C(=Cc2ccc(-c3ccc(Cl)c(C(=O)O)c3)o2)C(=O)O1 (stereo not drawn),61*,86*,47,4,33
Cc1[nH]c(=S)c(C#N)c2c1CCCC2,-14,-1,-6,24,15
O=C(C[n+]1ccccc1)c1ccc(NC(=O)c2ccccc2)cc1,8,37,-5,-121,72*
CC(C)(C)N1C(=O)Cc2c1nc(N)c1c(N)nc(N3CCCCC3CO)c(C#N)c21 (stereo not drawn),-19,9,?,-7,?
O=c1[nH]c2ccccc2nc1/C=C/c1ccc(F)cc1,-112,50,86,-69,88*
O=c1c2ccccc2c2ccccc2c(=O)n1CC1CCCO1 (stereo not drawn),-6,-2,11,-2,-3
Fc1ccc(C2=Nn3c(Cc4ccccc4F)nnc3SC2)cc1,-3,62*,-1,-38,-2
Cc1cc(C)c(OCC(=O)OCCNC(=O)c2cccnc2)c(C)c1,20,-16,-4,-4,7
Cc1ccccc1N1CCN(C2=NC(=O)/C(=C/c3cn[nH]c3-c3ccccc3)S2)CC1,0,1,?,-3,52*
COC(=O)C1C2OC(C(Br)C2Br)C1C(=O)OC (stereo not drawn),-11,.,.,22,.
O=C1Nc2ccccc2/C1=C/c1ccc([N+](=O)[O-])cc1,-7,40,2,14,0
O=C(COC(=O)CCC(=O)c1ccc(F)cc1)Nc1ccccc1,7,7,-6,-3,1
Cc1ccc(-c2nnc(SCC(=O)N3CCCC3)o2)cc1,3,-16,4,-3,1
CCc1nc2c(OCc3cc(Cl)cc(Cl)c3)cccn2c1N(C)C(=O)c1cccc(OC)c1,.,.,.,1,.
CNc1ccc(Cl)cc1C(N)=O,-2,25,-6,-14,63*
CC(=O)c1cnc(N(C)C)s1,6,-48,0,6,8
CC(C)OC(=O)CSc1nnc(-c2ccc(C(C)(C)C)cc2)n1N,-7,67*,4,-36,5
COc1ccc(NC(=O)Nc2cccc3c2O[C@@H](CN(C)S(=O)(=O)c2cn(C)cn2)[C@@H](C)CN([C@H](C)CO)C3=O)cc1,0,.,.,-3,.
O=C(N[C@H](CO)Cc1ccccc1)[C@H]1O[C@@H](n2ccc(=O)[nH]c2=O)[C@H](O)[C@@H]1O,.,.,.,-8,.
